Compounds with a hit are over-represented: about 14% of the library has one in this group of screens.
NS1 function inh = inhibitors of influenza NS1 protein function | Potency, µM (series often up to 46.1 µM) | 270,000 compounds, 0.4% hits; calls by dose curve; further: actives are rising curves; nearly all actives have a fitted effect of over 50% in size
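A cell-based growth assay was used: compounds that relieve NS1-induced slow growth of budding yeast raise OD600. Assay medium was yeast nitrogen base with ammonium sulphate and -URA supplement, pH 6.0, with 2% galactose.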
Giardia FBPA inh = Giardia lamblia aldolase inhibition; A8B2U2; purified Giardia FBPA; Potency, µM (series often up to 59.6 µM), hits mostly inhibitors; 290,000 compounds, 0.71% hits; further: nearly all actives have a fitted effect of over 55% in size
Target sequence (A8B2U2 whole entry, looked up): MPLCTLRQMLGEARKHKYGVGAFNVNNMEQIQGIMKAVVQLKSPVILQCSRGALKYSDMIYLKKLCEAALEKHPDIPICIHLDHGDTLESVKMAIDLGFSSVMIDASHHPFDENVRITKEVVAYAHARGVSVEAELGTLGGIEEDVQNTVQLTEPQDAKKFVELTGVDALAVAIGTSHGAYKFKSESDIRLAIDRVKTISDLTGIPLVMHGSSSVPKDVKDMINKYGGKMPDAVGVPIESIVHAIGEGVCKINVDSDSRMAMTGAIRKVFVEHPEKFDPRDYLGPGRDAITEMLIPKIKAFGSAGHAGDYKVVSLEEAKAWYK
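40 nM FBPA preincubated 10 min at RT with compound (up to 57.5 uM final), then substrate plus GAPDH/TPI/NAD/arsenate coupling and diaphorase/resazurin added. Fluorescence read after 20 min at RT, 525/598 nm.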
LmPK inhibitor = blocks Leishmania mexicana pyruvate kinase activity. Q27686. purified LmPK, Kinase-Glo ATP luminescence, 1 h. Potency, µM (titrated, usually from 57.5 µM), actives largely listed as inhibitors. 290,000 compounds, 0.37% hits. AID 1721
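Purified LmPK (0.1 nM) converted ADP (0.1 mM) to ATP with PEP (0.5 mM) in imidazole buffer pH 7.2 with KCl and MgCl2, 1 h at room temperature. ATP was read by Kinase-Glo luminescence; data normalized to uninhibited and no-enzyme controls.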
Shiga inhibitor = blocks Shiga toxin action in Vero cells | Vero cells, Shiga toxin protein synthesis inhibition reporter | inhibition, % at 38.7 µM | 290,000 compounds, 9.2% hits; in the data active means inhibition mostly above about 28%, no sharp cut-off; inactive means mostly below about 43%
CHX counter = affects cycloheximide protein synthesis inhibition readout, counter-screen | max response, % | cell reporter, cycloheximide protein synthesis inhibition counterscreen | AID 2314 | 300,000 compounds, 12% hits; in the data active means max response mostly above about 13%, no sharp cut-off; inactive means mostly below about 14%; further: read at 38.3 µM for the half of the compounds with a filed dose
Of the large screens only hits and unclear results are named; the others gave an inactive call. Unless noted, the call rests on the fitted dose curve; in most records, active means well fitted curve in the direction sought with a large enough effect; inconclusive means small, poorly fitted or top-dose-only effect, or another doubt; inactive means no such curve, though single readings can be large; an effect the other way counts as inactive or inconclusive.

O=C(c1ccc(-n2cncn2)c([N+](=O)[O-])c1)N1CCN(S(=O)(=O)c2ccc(Cl)cc2)CC1	none (no result: Giardia FBPA inh)
O=C(CCS(=O)(=O)c1ccccc1)Nc1ncc([N+](=O)[O-])s1	none
CC(=O)C1=C(O)C(=O)N(c2ccc(Br)cn2)C1c1ccc(F)cc1 (stereo not drawn)	Shiga inhibitor 74.8, CHX counter 37.5
Cc1ccc(Nc2nc3c(s2)CCC3)c(C)c1	Shiga inhibitor 56, CHX counter 32
Cn1nnc(NC(=O)c2ccc3ccccc3c2)n1	Shiga inhibitor active, CHX counter 30
c1ccc2c(CC3NCCN3)cccc2c1	none (no result: Giardia FBPA inh, LmPK inhibitor, Shiga inhibitor, CHX counter)
NC(=O)CSc1nc2cc(Cl)ccc2c(=O)n1C1CCCCC1	none
COc1ccc(S(=O)(=O)N2CCC(C(=O)N[C@@H](C)C(=O)NCc3ccncc3)CC2)cc1	none (no result: Giardia FBPA inh)
O=C(O)CCCCn1ccc(=O)[nH]c1=O	none (no result: Giardia FBPA inh, LmPK inhibitor, Shiga inhibitor, CHX counter)
CC(=O)Nc1ccc(/C=N/Nc2nncc3ccccc23)cc1	Shiga inhibitor 83.3, CHX counter 49.9
Nc1ccccc1N=c1ssnc1Cl	Giardia FBPA inh inconclusive, Shiga inhibitor 55.1 (no result: NS1 function inh)
O=[N+]([O-])c1ccc(O)c(C(C#Cc2ccccc2)N2CCOCC2)c1 (stereo not drawn)	Shiga inhibitor 66, CHX counter 26
CCc1ccc(NC(=S)Nc2cccc(OC)c2)cc1	Shiga inhibitor 67.3, CHX counter 15.7
COc1ccc(N2C(=O)/C(=C/c3cccs3)NC2=S)cc1	Shiga inhibitor 22
O=c1c2ccccc2nnn1CSc1nnnn1-c1ccc(O)cc1	Shiga inhibitor 67, CHX counter 32 (no result: NS1 function inh)
NC(=O)c1cc2ccc(O)cc2oc1=Nc1ccccc1	Shiga inhibitor 50, CHX counter 63
CN(C)c1ncc2nc(-c3cccs3)c(=O)n(-c3ccccc3)c2n1	none (no result: NS1 function inh, LmPK inhibitor, Shiga inhibitor, CHX counter)
O=CN1CCN(C(C(=O)NC2CCCC2)c2cc3c(cc2[N+](=O)[O-])OCO3)CC1 (stereo not drawn)	none (no result: NS1 function inh)
Oc1cccc(Nc2ncnc3ccccc23)c1	none
N#Cc1nc(-c2ccccc2Cl)oc1N1CCCCC1	Shiga inhibitor 128.7, CHX counter 24.1
Cc1ccc(NC(=O)C(OC(=O)c2ccc(C=O)cc2)c2ccccc2)cc1Cl (stereo not drawn)	NS1 function inh inconclusive, CHX counter 15
O=S(=O)(Nc1cccc(-c2ccc(N3CCCCCC3)nn2)c1)c1ccc(C(F)(F)F)cc1	Shiga inhibitor 41, CHX counter 31
O=C(O)[C@@H](O)[C@@H](O)[C@@H](O[C@H]1O[C@@H](CO)[C@@H](O)[C@@H](O)[C@@H]1O)[C@@H](O)CO	none (no result: NS1 function inh, LmPK inhibitor, Shiga inhibitor, CHX counter)
Cc1ccc(NC(=S)c2ccc3ccccc3n2)c(C)c1	Shiga inhibitor 85, CHX counter 30
COc1ccccc1C1CCN(c2ccc([N+](=O)[O-])c(OC)c2)CC1	Shiga inhibitor 64.4, CHX counter 34.7
Nc1nonc1-c1noc(-c2ccccc2)n1	Shiga inhibitor 57, CHX counter 42
CCN(CC)c1ccc2cc(C(N)=O)c(=N)oc2c1	CHX counter 41
CCc1ccc(C(=O)NC(CCSC)C(=O)OC)cc1 (stereo not drawn)	CHX counter 17.1 (no result: NS1 function inh)
COc1ccc(/C=C2/N=C3CCCCCN3C2=O)cc1OC	Shiga inhibitor 11
CCc1nc2c(sc3nc4c(cc32)COC(C)(C)C4)c(=O)n1Cc1ccccc1	none
CCCCc1nc2c(c3c1C[C@H](C)OC3)CN(C(=O)Cc1cccs1)CC2	none (no result: NS1 function inh, Shiga inhibitor, CHX counter)
Brc1cccc(-c2n[nH]c(-c3ccccc3)n2)c1	Shiga inhibitor 146, CHX counter 64
CS(=O)(=O)N1N=C(c2cccs2)CC1c1ccc(F)cc1 (stereo not drawn)	CHX counter 33
O=C(NC1CCOCC1)C1CCC(=O)N(Cc2cccc(C(F)(F)F)c2)C1 (stereo not drawn)	none
Cc1ccc(S(=O)(=O)Nc2cccc(-c3ccc(N4CCCCCC4)nn3)c2)cc1C	Shiga inhibitor 115, CHX counter 39
O=C(NNC(=O)C1C2C=CC(C2)C1C(=O)O)c1ccccc1O (stereo not drawn)	Giardia FBPA inh inconclusive, Shiga inhibitor 50.3, CHX counter 16.9
Cc1cc(SCC(=O)Nc2ccccc2)n2ncc(-c3ccccc3)c2n1	none
CCOc1ccc(NC(=O)C/C(C)=N/NC(=O)c2cnccn2)cc1	Shiga inhibitor 32, CHX counter 22 (no result: Giardia FBPA inh)
CCC(=Nc1ccccc1N)c1c(O)[nH]c(=O)[nH]c1=O	Shiga inhibitor 98.8, CHX counter 51.8
O=C(c1ccccc1)c1c[nH]cc1-c1ccccc1	none
CCc1ccc(S(=O)(=O)Nc2ccc(Br)cn2)cc1	none
COc1ccc(-c2cn(-c3cccc(C)c3)c(=O)[nH]2)cc1OC	none
CCn1cc([N+](=O)[O-])c(=O)c2cc(F)c(N3CCOCC3)cc21	none
O=C(N[C@H]1CCCCNC1=O)c1cc(COc2ccc(F)cc2F)on1	CHX counter 19
Cc1ccc(C(=O)NC2CCCCNC2=O)cc1C (stereo not drawn)	Shiga inhibitor 64.5, CHX counter 37.6
COc1ccc(S(=O)(=O)N(C)CC(=O)NCCN2CCOCC2)cc1C	none
O=C(c1cc(-c2cccs2)on1)N1CCc2ccccc2C1	Shiga inhibitor 47
O=C(O)c1nn(Cc2ncc(-c3cccc(Cl)c3)o2)c(=O)c2ccccc12	none
O=[N+]([O-])c1ccccc1/C=N/OCc1ccccc1	Shiga inhibitor 104, CHX counter 31
C/C(=N/Nc1nc(C)cc(=O)[nH]1)C(=O)O	none (no result: Giardia FBPA inh, LmPK inhibitor, Shiga inhibitor, CHX counter)
CCOc1ccc2nc(NC(=O)CS(=O)(=O)c3ccccc3)sc2c1	Shiga inhibitor active, CHX counter 25.8
O=C(COC(=O)c1ccccc1)NCC1CCCO1 (stereo not drawn)	Shiga inhibitor 46, CHX counter 24
Cc1nnc(NCCc2ccccc2)c2ccccc12	Shiga inhibitor 131.7, CHX counter 41.7
CCOC(=O)C1=C(COC(=O)/C=C/c2ccccc2Cl)NC(=O)NC1C (stereo not drawn)	Shiga inhibitor 56, CHX counter 49 (no result: Giardia FBPA inh)
O=C(Nc1ccccc1F)c1ccc(Cn2cc(Cl)cn2)cc1	CHX counter 27.8
CCn1c(C)nc2cc(C(=O)NNC(=O)c3ccc(Cl)nc3)ccc21	none (no result: NS1 function inh)
CCOC(=O)c1sc(=NC(=O)COc2ccccc2)n(C)c1C	none (no result: NS1 function inh)
Cc1ccn2c(-c3csc(NCc4ccco4)n3)c(C)nc2c1	Giardia FBPA inh inconclusive
CN(C)C(=O)Nc1cnc2ccccc2c1	none
Cc1cc(C)nc(NC(=S)Nc2ccc(F)cc2F)c1	none
O=[N+]([O-])c1ccc(N/N=C2\CC3CC=CC23)c([N+](=O)[O-])c1 (stereo not drawn)	none (no result: NS1 function inh)
Cc1cc(NC(=O)/C=C/c2ccccc2)no1	Shiga inhibitor 63.2, CHX counter 41.0
O=C1NC(=O)C(=Cc2ccc(N3CCOCC3)o2)C(=O)N1	none (no result: NS1 function inh)

Source: PubChem
